Screening data as filed in PubChem BioAssay.
The list is not random: actives were taken first. Their share in the collection is about 2.9%.
Wnt bcat act: Wnt/beta-catenin pathway activators, primary screen, cell-based, plate reader, single point. Wnt/beta-catenin reporter cell assay, activator. activation, % at 9.35 µM. actives 1.2% (n = 300,000); in the data active = activation above about 30%, passing the limit was not always enough; inconclusive = no clear call, values can overlap the other calls;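 also: 0% = neutral control wells and 100% = positive control wells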
N-glyco inh: increase of ERlucT glycosylation luciferase signal, primary screen, N-linked glycosylation inhibitor project, D54 ERlucT cells, luminescence, set 2 | D54 ERlucT glycosylation luciferase reporter, 24 h; percent of 100 nM tunicamycin response | reporter increase, % at 12.5 µM | actives 0.23% (n = 360,000);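 active = mean luciferase reporter signal, scaled so untreated is 0 and the glycosylation-blocking control 100, at or above a set limit in every replicate; inconclusive = mean reaches the limit but not every replicate does; inactive = mean below the limit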;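 also: luciferase carries N-glycosylation sites so blocking glycosylation raises the light; 0% = median of neutral control wells and 100% = median of 100 nM tunicamycin wells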
MITF act: activators of MITF-driven TRPM1 promoter reporter, primary screen, cell-based, SK-MEL-5, luciferase, single point; AID 588334, 2011; actives 0.75% (n = 300,000); activation, % at 12.5 µM; SK-MEL-5 TRPM1-promoter luciferase, 24 h; % of positive control, neutral wells = 0;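 active = mean activation of at least 80% with every replicate also reaching 80%; inconclusive = mean reaches 80% but some replicate falls short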;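 also: 0% = neutral control wells and 100% = parthenolide positive control wells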
Vif inh: HIV Vif self-association inhibitors, primary screen, imaging, HEK293T, single point | HEK293T cells, Vif self-association by quenched fluorescence, 24 h | inhibition, % at 7.49 µM | actives 0.35% (n = 340,000); in the data active = inhibition above about 50%, passing the limit was not always enough; inconclusive = no clear call, values can overlap the other calls; inactive = below about 31%
esBAF inh: Bmi1 luciferase reporter increase in mESCs, primary screen, esBAF inhibitor project, mouse ES cells, Bmi1 luciferase knock-in, single point | 24 h; 100% = twice the neutral-well signal | reporter increase, % at 12.5 µM | actives 2% (n = 350,000); in the data active = activation above about 40%; inconclusive = no clear call, values can overlap the other calls;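 also: 0% = median of the plate's neutral control wells and 100% = double that signal; a rise in the Bmi1 reporter signal indicates esBAF inhibition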
PvdQ acylase: P. aeruginosa PvdQ acylase inhibitors, primary screen, biochemical, fluorescence, plate reader and imaging, single point; PvdQ acylase [Pseudomonas aeruginosa LESB58]; purified PvdQ acylase; inhibition, % at 10 µM; actives 0.063% (n = 340,000); in the data active = inhibition above about 30%, passing the limit was not always enough; inconclusive = no clear call, values can overlap the other calls;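 also: 0% = vehicle neutral wells and 100% = reference inhibitor wells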
Active calls of the source: *; u = inconclusive; x = not tested or not shown; + = active, no number.

SMILES	Wnt bcat act	N-glyco inh	MITF act	Vif inh	esBAF inh	PvdQ acylase
Cc1ccc2nc(N(CCCN(C)C)C(=O)c3ccc4ncsc4c3)sc2c1	-22.0	-4.6	10.2	5.0	51.7*	-9.3
CCCC1=NN2C(=N)/C(=C\c3cc(C)n(Cc4ccccc4)c3C)C(=O)N=C2S1	-0.1	-0.6	x	-16.6	x	-13.6
O=C(CSCc1ccco1)N1CCc2ccccc21	x	-5.7	71.2	5.5	30.3	86.3*
CCOC(=O)N/C(N)=N/c1nc2ccccc2s1	56.1*	-10.0	x	0.9	56.6*	0.3
Cc1nc(Nc2nc(-c3ccccc3)cc(=O)[nH]2)nc2ccccc12	x	102.6*	-2.9	-22.1	x	-4.5
O=C(c1cc(-c2cccc(Cl)c2)on1)N1CCCC1	39.6*	0.3	35.4	4.4	38.7	-4.3
Cc1ccc(NC(=O)NCC2CC2(Cl)Cl)cc1 (stereo not drawn)	15.0	-2.6	53.5	0.3	49.9*	-13.8
C[C@@H]1CN([C@@H](C)CO)C(=O)c2cc(NS(=O)(=O)c3cccs3)ccc2O[C@H]1CN(C)Cc1ccncc1	x	x	x	x	0.2	x
Fc1cccc(Cn2ccc(-c3ccc4c(c3)OCO4)n2)c1	x	-0.8	x	-15.9	64.0*	-2.6
O=C(C1CC1)N1CCc2cc(Br)cc(S(=O)(=O)N3CCCCCC3)c21	41.5*	-2.9	x	-1.5	x	-9.7
Cc1onc(-c2ccccc2)c1C(=O)NC1CCC(C)CC1 (stereo not drawn)	444.0*	-1.9	6.1	-5.8	-1.2	-6.0
COc1ccccc1C(=O)/C=C/c1ccc(N2CCCCC2)c([N+](=O)[O-])c1	-1.5	0.2	-7.3	9.9	19.4	4.5
Nc1ccc(-c2nc3ccc(N)cc3s2)cc1	25.6	-15.1	3.0	-0.1	-69.8	-2.1
C[C@@H]1CN([C@@H](C)CO)C(=O)Cc2cc(NC(=O)Cn3cnnn3)ccc2O[C@H]1CN(C)CC1CCCCC1	x	x	x	x	0.4	x
Cc1ccc(NC(=O)c2ccc3c(c2)OCO3)cc1Cl	4.2	-9.8	51.0	-9.0	29.8	-3.7
CNC(=O)C[C@@H]1CC[C@@H]2[C@H](COc3ccc(NC(=O)Nc4cccc(F)c4)cc3C(=O)N2C)O1	x	x	x	x	8.0	x
CCc1ccc(NC(=O)Nc2ccc3c(c2)CCC3)cc1	10.0	2.1	50.6	-2.6	52.7*	2.0
Cn1cccc1C(=O)OCC(=O)N1CCc2ccccc21	53.0*	-1.9	100.4*	6.4	24.9	10.0
COc1ccc(N2CCN(C(=O)c3ccc(-c4nc5ccccc5s4)o3)CC2)cc1	3.9	-1.9	19.9	-5.1	43.2*	-9.9
O=C(NCCc1ccccc1)c1cc(-c2ccco2)on1	141.3*	48.2*	-9.8	13.0	36.8	-16.9
O=C(NCC[C@H]1CC[C@H](NC(=O)C2CCCCC2)[C@@H](CO)O1)c1cc(Cl)cc(Cl)c1	x	x	x	x	7.4	x
CCN(C(=O)c1ccc2c(Cl)c3c(nc2c1)CCC3)c1ccc(C)c(C)c1	-2.8	-4.9	-2.2	-7.0	-3.7	-7.6
CO[C@@H]1CN(C)C(=O)c2ccc(NC(=O)c3ccccc3F)cc2OC[C@H](C)NC[C@@H]1C	x	x	x	x	-1.9	x
COc1ccc(C(=O)Nc2ccc3c(c2)nc2n3CCSC2)cc1	48.8*	-2.4	x	5.8	33.1	-11.1
O=c1oc(CCCO)cc2ccc(/C=C/c3cccc([N+](=O)[O-])c3)cc12	u	-5.8	91.9*	-5.3	49.2*	-3.2
SMILES	Wnt bcat act	N-glyco inh	MITF act	Vif inh	esBAF inh	PvdQ acylase
CC1CCc2c(sc(NC(=O)c3ccc(Cn4cc([N+](=O)[O-])cn4)o3)c2C#N)C1 (stereo not drawn)	0.9	-0.1	5.6	x	22.5	-10.4
O=C(C1CC1)N1CCCCN2[C@H](C1)[C@H](c1ccc(C#CC3CCCC3)cc1)[C@@H]2CO	x	x	x	x	4.2	x
O=C(CCn1cccn1)N1CCCC(N2CCN(c3cccc(C(F)(F)F)c3)CC2)C1 (stereo not drawn)	31.7*	-0.3	-12.7	-8.9	-7.9	-7.7
CC(=NNC(=O)c1cccs1)c1ccc2c(c1)OCCO2	u	5.0	104.6*	2.3	47.3*	-0.3
CN(C)S(=O)(=O)N1CCC(Oc2cccc(C(=O)NC3CCCCCC3)c2)CC1	-4.0	-3.9	-39.1	-55.8	0.2	5.6
N/C(=N\OC(=O)COc1ccc2ccccc2c1)c1ccccn1	35.7*	-6.2	55.9	13.9	102.6*	-2.8
CC=Cc1ccc2n(c1=O)C[C@@H]1[C@@H](CO)[C@H](C(=O)NCc3ccccc3F)N(CC)[C@H]21 (mixture of isomers)	x	x	x	x	1.1	x
C/C(=N\NC(=O)c1ccc2c(c1)OCO2)c1ccc(C(=O)O)s1	-0.4	0.9	0.1	0.5	x	-8.8
COc1cc([C@@H]2c3cc4c(cc3[C@H](O)[C@H]3COC(=O)[C@H]23)OCO4)cc(OC)c1OC	-19.6	12.0	-58.6	+	-7.4	9.0
NC(=O)C1CCN(c2nc(-c3ccccc3F)cs2)CC1	u	-0.3	87.9*	-5.7	38.1	-13.9
Cc1ccc(S(=O)(=O)Nc2cccc3c2O[C@@H](CN(C)S(=O)(=O)c2cccs2)[C@H](C)CN([C@@H](C)CO)C3=O)cc1	x	x	x	x	-5.0	x
Nc1ccc(CSc2ccccc2)cc1	-6.9	-2.4	28.1	1.9	53.6*	-11.9
CCCC#Cc1ccc2c(c1)O[C@H](CN(C)C)[C@@H](C)CN([C@H](C)CO)S2(=O)=O	x	x	x	x	-0.3	x
Cc1nn(C)c(C)c1/C=C/C(=O)c1cccs1	39.1*	-0.2	x	-0.3	18.7	0.8
C[C@H]1CCCCO[C@H](CN(C)C(=O)Nc2ccc3c(c2)OCO3)[C@@H](C)CN([C@@H](C)CO)C(=O)c2cc(NS(C)(=O)=O)ccc2O1	x	x	x	x	-1.7	x
O=C(Nc1ccc2c(c1)nc1n2CCSC1)c1ccccc1	12.4	-12.0	21.6	3.6	-19.5	-9.2
O=C(OC1CCc2ccccc2C1=O)c1ccccc1O (stereo not drawn)	2.6	2.7	x	6.0	46.2*	-10.5
c1ccc2[nH]c3cc4ncnc4cc3nc2c1	6.2	26.1*	10.8	0.4	x	-17.8
COc1ccc(CN(C)C[C@@H]2Oc3c(NC(=O)NC4CCCCC4)cccc3C(=O)N([C@@H](C)CO)C[C@@H]2C)cc1	x	x	x	x	0.6	x
CN1/C(=C\C(=O)COC(=O)c2ccc(O)cc2)C(C)(C)c2ccccc21	-8.6	1.8	-15.3	-15.8	-5.0	5.8
ClC1(Cl)CC1CSc1nc2ccccc2[nH]1 (stereo not drawn)	8.5	-2.2	65.5	8.2	x	-1.2
